Measurements published in PubChem BioAssay AID1159580 (chemical genetic matrix, 2015).
Screen size: about 5,500 compounds; about 2,000 (36%) were called active. Not shown: some 18% with an inconclusive outcome. Cut-off read from the data, not from the text of the source: active = normalized growth mostly below about 0.91 (no sharp cut-off); inconclusive = no clear call, values can overlap the other calls; inactive = mostly above about 0.92. Some of the results follow.

Experiment: chemical genetic growth profiling, strain panel (AID 1159580);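 note: tested at 20 µM; growth read once vehicle control cultures reached saturation at 30 °C; 1 = growth at the plate median or of vehicle wells; lower values mean less growth of the strain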
Conditions: S. cerevisiae deletion strains, growth OD
[1] = locus YAR019C, strain CDC15, stronger effect = lower value
[2] = locus YBL105C, strain PKC1, stronger effect = lower value
[3] = locus YBR135W, strain CKS1, stronger effect = lower value
[4] = locus YBR136W, strain MEC1, stronger effect = lower value
[5] = locus YBR160W, strain CDC28, stronger effect = lower value
[6] = locus YDL017W, strain CDC7, stronger effect = lower value
[7] = locus YDL028C, strain MPS1, stronger effect = lower value
[8] = locus YDL101C, strain DUN1, stronger effect = lower value
[9] = locus YDL108W, strain KIN28, stronger effect = lower value
[10] = locus YDL132W, strain cdc53, stronger effect = lower value
[11] = locus YDL214C, strain PRR2, stronger effect = lower value
[12] = locus YDR052C, strain DBF4, stronger effect = lower value
[13] = locus YDR054C, strain cdc34, stronger effect = lower value
[14] = locus YDR226W, strain ADK1, stronger effect = lower value
[15] = locus YDR477W, strain SNF1, stronger effect = lower value
[16] = locus YER123W, strain YCK3, stronger effect = lower value
[17] = locus YER133W, strain GLC7, stronger effect = lower value
[18] = locus YFL009W, strain cdc4, stronger effect = lower value
[19] = locus YFL029C, strain CAK1, stronger effect = lower value
[20] = locus YFR003C, strain YPI1, stronger effect = lower value
[21] = locus YFR019W, strain FAB1, stronger effect = lower value
[22] = locus YFR028C, strain CDC14, stronger effect = lower value
[23] = locus YGR040W, strain KSS1, stronger effect = lower value
[24] = locus YGR052W, strain FMP48, stronger effect = lower value
[25] = locus YGR092W, strain DBF2, stronger effect = lower value
[26] = locus YHR030C, strain SLT2, stronger effect = lower value
[27] = locus YHR079C, strain IRE1, stronger effect = lower value
[28] = locus YHR082C, strain KSP1, stronger effect = lower value
[29] = locus YHR205W, strain SCH9, stronger effect = lower value
[30] = locus YIL147C, strain SLN1, stronger effect = lower value
[31] = locus YJL095W, strain BCK1, stronger effect = lower value
[32] = locus YJL128C, strain PBS2, stronger effect = lower value
[33] = locus YJL157C, strain FAR1, stronger effect = lower value
[34] = locus YJR016C, strain ILV3, stronger effect = lower value
[35] = locus YJR066W, strain TOR1 (second series), stronger effect = lower value
[36] = locus YJR066W, strain TOR1, stronger effect = lower value
[37] = locus YKL048C, strain ELM1, stronger effect = lower value
[38] = locus YKL067W, strain YNK1, stronger effect = lower value
[39] = locus YKL101W, strain HSL1, stronger effect = lower value
[40] = locus YKL193C, strain SDS22, stronger effect = lower value
[41] = locus YKL203C, strain TOR2, stronger effect = lower value
[42] = locus YLR113W, strain HOG1, stronger effect = lower value
[43] = locus YLR133W, strain CKI1, stronger effect = lower value
[44] = locus YLR403W, strain SFP1, stronger effect = lower value
[45] = locus YML070W, strain DAK1, stronger effect = lower value
[46] = locus YMR001C, strain CDC5, stronger effect = lower value
[47] = locus YMR205C, strain PFK2 (second series), stronger effect = lower value
[48] = locus YMR277W, strain FCP1, stronger effect = lower value
[49] = locus YNL006W, strain LST8, stronger effect = lower value
[50] = locus YNL020C, strain ARK1, stronger effect = lower value
[51] = locus YNL161W, strain CBK1, stronger effect = lower value
[52] = locus YNL183C, strain NPR1, stronger effect = lower value
[53] = locus YNL207W, strain RIO2, stronger effect = lower value
[54] = locus YNL222W, strain SSU72, stronger effect = lower value
[55] = locus YNL307C, strain MCK1 (second series), stronger effect = lower value
[56] = locus YOL078W, strain AVO1, stronger effect = lower value
[57] = locus YOL136C, strain PFK27, stronger effect = lower value
[58] = locus YOR061W, strain CKA2, stronger effect = lower value
[59] = locus YOR119C, strain RIO1, stronger effect = lower value
[60] = locus YOR231W, strain MKK1, stronger effect = lower value
[61] = locus YOR329C, strain SCD5, stronger effect = lower value
[62] = locus YPL031C, strain PHO85, stronger effect = lower value
[63] = locus YPL153C, strain RAD53, stronger effect = lower value
[64] = locus YPL204W, strain HRR25, stronger effect = lower value
[65] = locus YPL209C, strain IPL1, stronger effect = lower value
[66] = locus YPL256C, strain CLN2, stronger effect = lower value
[67] = locus YPR025C, strain CCL1, stronger effect = lower value
[68] = locus YPR106W, strain ISR1, stronger effect = lower value
[69] = locus YPR111W, strain DBF20, stronger effect = lower value
[70] = strain NNK1, stronger effect = lower value
[71] = strain TSCII, stronger effect = lower value

Measured: normalized growth

Clc1ccccc1-c1csc(-c2ccncc2)n1
inactive: [1] 0.962 | [2] 0.966 | [3] 0.964 | [4] 0.968 | [5] 0.962 | [6] 0.964 | [7] 0.966 | [8] 0.963 | [9] 0.965 | [10] 0.966 | [11] 0.971 | [12] 0.977 | [13] 0.922 | [14] 0.966 | [15] 0.937 | [16] 0.895 | [17] 0.945 | [18] 0.942 | [19] 0.964 | [20] 0.964 | [21] 0.961 | [22] 0.96 | [23] 0.951 | [24] 1.02 | [25] 0.85 | [26] 0.946 | [27] 0.923 | [28] 1.12 | [29] 1.03 | [30] 0.962 | [31] 0.829 | [32] 0.933 | [33] 0.93 | [34] 0.964 | [35] 0.94 | [36] 1.02 | [37] 0.99 | [38] 0.974 | [39] 0.987 | [40] 0.949 | [41] 0.992 | [42] 0.969 | [43] 0.979 | [44] 0.927 | [45] 0.977 | [46] 0.963 | [47] 0.972 | [48] 0.963 | [49] 0.97 | [50] 0.965 | [51] 0.96 | [52] 1.07 | [53] 0.962 | [54] 0.965 | [55] 0.971 | [56] 0.957 | [57] 0.97 | [58] 0.99 | [59] 0.981 | [60] 0.988 | [61] 0.964 | [62] 0.918 | [63] 0.925 | [64] 0.93 | [65] 0.965 | [66] 1.03 | [67] 0.968 | [68] 0.965 | [69] 0.97 | [70] 0.97 | [71] 0.951

COc1ccc(-c2cn3cc(C)ccc3n2)cc1
inactive: [1] 0.98 | [2] 0.975 | [3] 0.97 | [4] 0.978 | [5] 0.971 | [6] 0.987 | [7] 0.986 | [8] 0.984 | [9] 0.983 | [10] 0.977 | [11] 0.97 | [12] 0.985 | [13] 0.973 | [14] 0.982 | [15] 0.975 | [16] 0.953 | [17] 0.981 | [18] 0.98 | [19] 0.973 | [20] 0.98 | [21] 0.981 | [22] 0.975 | [23] 0.966 | [24] 1.07 | [25] 0.937 | [26] 1.01 | [27] 1.02 | [28] 1.04 | [29] 0.963 | [30] 0.983 | [31] 1.02 | [32] 0.943 | [33] 0.968 | [34] 0.979 | [35] 0.995 | [36] 1.06 | [37] 0.957 | [38] 0.976 | [39] 0.961 | [40] 0.978 | [41] 1.05 | [42] 0.923 | [43] 0.956 | [44] 0.96 | [45] 0.956 | [46] 0.977 | [47] 0.973 | [48] 0.979 | [49] 0.995 | [50] 0.963 | [51] 0.971 | [52] 1.02 | [53] 0.977 | [54] 0.975 | [55] 0.953 | [56] 0.978 | [57] 0.969 | [58] 0.973 | [59] 1.03 | [60] 0.959 | [61] 0.982 | [62] 0.979 | [63] 0.986 | [64] 0.992 | [65] 0.962 | [66] 0.96 | [67] 0.978 | [68] 0.971 | [69] 0.954 | [70] 0.978 | [71] 0.972

COc1ccc(-c2csc(-c3cccnc3)n2)cc1
active: [26] 0.849
inactive: [1] 0.96 | [2] 0.966 | [3] 0.957 | [4] 0.958 | [5] 0.963 | [6] 0.961 | [7] 0.965 | [8] 0.951 | [9] 0.958 | [10] 0.961 | [11] 0.909 | [12] 0.973 | [13] 0.945 | [14] 0.946 | [15] 0.894 | [16] 0.847 | [17] 0.888 | [18] 0.954 | [19] 0.949 | [20] 0.947 | [21] 0.86 | [22] 0.949 | [23] 0.858 | [24] 0.993 | [25] 0.828 | [27] 0.889 | [28] 0.954 | [29] 0.955 | [30] 0.961 | [31] 0.884 | [32] 0.966 | [33] 0.914 | [34] 0.955 | [35] 0.857 | [36] 0.891 | [37] 0.958 | [38] 0.912 | [39] 0.928 | [40] 0.948 | [41] 0.904 | [42] 1.01 | [43] 0.915 | [44] 0.877 | [45] 0.912 | [46] 0.959 | [47] 0.907 | [48] 0.95 | [49] 0.968 | [50] 0.903 | [51] 0.963 | [52] 0.882 | [53] 0.949 | [54] 0.953 | [55] 0.888 | [56] 0.948 | [57] 0.915 | [58] 0.929 | [59] 0.948 | [60] 0.906 | [61] 0.957 | [62] 0.876 | [63] 0.883 | [64] 0.852 | [65] 0.963 | [66] 0.901 | [67] 0.958 | [68] 0.958 | [69] 0.956 | [70] 0.957 | [71] 0.952
